# From PMC7862700, “An all-to-all approach to the identification of sequence-specific readers for epigenetic DNA modifications on cytosine”
# Key:
# Assay in all cases: DAPPL (digital affinity profiling via proximity ligation, sequencing); 10 mM Tris-HCl pH 7.5, 50 mM NaCl, 1 mM DTT, 4% glycerol, room temperature, 30 min; GST-TFs on glutathione beads, 16-mer random dsDNA library, 0.1% formaldehyde crosslink after washing; high values mean tight binding
# FLI1 = target: T1, FLI1 (Homo sapiens, UniProt Q01543 1-452); settings: protein: recombinant; tags: N-terminal GST; dsDNA, one strand shown
# T1 sequence: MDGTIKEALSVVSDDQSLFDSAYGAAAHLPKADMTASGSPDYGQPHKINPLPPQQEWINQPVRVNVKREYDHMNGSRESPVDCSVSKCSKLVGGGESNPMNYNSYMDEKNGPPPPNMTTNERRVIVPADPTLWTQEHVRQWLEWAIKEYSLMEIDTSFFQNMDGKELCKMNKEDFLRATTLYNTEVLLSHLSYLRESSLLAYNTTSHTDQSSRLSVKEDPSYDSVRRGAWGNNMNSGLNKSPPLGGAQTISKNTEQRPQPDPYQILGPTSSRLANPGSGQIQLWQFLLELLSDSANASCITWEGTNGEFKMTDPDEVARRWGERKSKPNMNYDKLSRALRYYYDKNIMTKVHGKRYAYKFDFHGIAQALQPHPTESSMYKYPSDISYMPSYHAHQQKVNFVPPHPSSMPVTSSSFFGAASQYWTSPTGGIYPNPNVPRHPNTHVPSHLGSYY
# Procedure, shortened: (§1)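 Human transcription factors carrying a GST fusion were produced in yeast, bound to glutathione beads, tagged with DNA barcodes and pooled together with a tag-only sample. Each pool was held with 200 nmole of a random double-stranded 16-mer DNA library in Tris/NaCl/DTT/glycerol buffer for 30 min at room temperature, then washed, crosslinked in 0.1% formaldehyde, proximity-ligated with BsaI/T4 ligase (1 h, 37 °C), PCR-amplified and sequenced on an Illumina NextSeq500. Binding signal is the read frequency of each hexamer for a given factor divided by its frequency in the tag-only sample.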
# ELK1 = target: T2, ELK1 (Homo sapiens, UniProt P19419 1-428); settings: protein: recombinant; tags: N-terminal GST; dsDNA, one strand shown
# T2 sequence: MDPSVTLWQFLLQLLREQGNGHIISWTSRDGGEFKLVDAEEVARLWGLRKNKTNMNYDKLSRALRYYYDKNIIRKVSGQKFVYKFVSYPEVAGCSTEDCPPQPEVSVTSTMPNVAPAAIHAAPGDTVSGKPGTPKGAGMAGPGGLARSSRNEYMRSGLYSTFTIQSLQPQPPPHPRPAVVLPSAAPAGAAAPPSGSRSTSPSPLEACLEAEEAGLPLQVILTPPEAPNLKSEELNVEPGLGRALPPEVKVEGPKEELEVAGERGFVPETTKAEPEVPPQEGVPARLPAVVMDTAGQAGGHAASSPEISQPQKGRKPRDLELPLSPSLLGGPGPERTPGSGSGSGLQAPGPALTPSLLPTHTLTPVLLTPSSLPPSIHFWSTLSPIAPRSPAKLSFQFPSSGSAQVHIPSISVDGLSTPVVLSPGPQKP
# Procedure, shortened: as §1
# GABPA = target: T3, GABPA (Homo sapiens, UniProt Q06546 1-454); settings: protein: recombinant; tags: N-terminal GST; dsDNA, one strand shown
# T3 sequence: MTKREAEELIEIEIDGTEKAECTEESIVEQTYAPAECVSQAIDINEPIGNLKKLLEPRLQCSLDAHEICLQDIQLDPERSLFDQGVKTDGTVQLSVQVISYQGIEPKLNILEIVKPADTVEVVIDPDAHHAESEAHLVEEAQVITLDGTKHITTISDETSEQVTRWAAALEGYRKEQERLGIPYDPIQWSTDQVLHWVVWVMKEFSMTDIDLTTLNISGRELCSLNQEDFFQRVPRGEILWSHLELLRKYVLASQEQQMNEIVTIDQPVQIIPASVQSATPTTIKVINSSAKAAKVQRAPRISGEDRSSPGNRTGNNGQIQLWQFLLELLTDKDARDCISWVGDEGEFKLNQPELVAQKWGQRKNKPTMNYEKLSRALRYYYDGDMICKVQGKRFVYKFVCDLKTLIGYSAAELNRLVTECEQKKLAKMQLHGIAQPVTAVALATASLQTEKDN
# Procedure, shortened: as §1
# ERG = target: T4, ERG (Homo sapiens, UniProt P11308 1-479); settings: protein: recombinant; tags: N-terminal GST; dsDNA, one strand shown
# T4 sequence: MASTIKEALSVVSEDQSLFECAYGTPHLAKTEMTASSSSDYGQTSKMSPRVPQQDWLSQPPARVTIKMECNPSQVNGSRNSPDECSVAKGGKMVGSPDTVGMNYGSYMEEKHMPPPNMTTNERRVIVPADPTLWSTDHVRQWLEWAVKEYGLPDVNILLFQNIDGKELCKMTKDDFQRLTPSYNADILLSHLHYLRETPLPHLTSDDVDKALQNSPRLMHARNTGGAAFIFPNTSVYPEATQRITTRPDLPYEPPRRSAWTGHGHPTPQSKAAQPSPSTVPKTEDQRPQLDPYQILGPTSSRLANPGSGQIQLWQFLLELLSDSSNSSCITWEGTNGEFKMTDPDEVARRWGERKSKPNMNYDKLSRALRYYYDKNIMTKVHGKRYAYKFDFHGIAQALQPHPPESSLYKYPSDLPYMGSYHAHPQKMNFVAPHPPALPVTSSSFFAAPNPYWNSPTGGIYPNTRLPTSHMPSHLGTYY
# Procedure, shortened: as §1
# ELF1 = ELF1 (Homo sapiens, UniProt P32519 1-619); settings: protein: recombinant; tags: N-terminal GST; dsDNA, one strand shown
# Chain of ELF1 (P32519 whole entry): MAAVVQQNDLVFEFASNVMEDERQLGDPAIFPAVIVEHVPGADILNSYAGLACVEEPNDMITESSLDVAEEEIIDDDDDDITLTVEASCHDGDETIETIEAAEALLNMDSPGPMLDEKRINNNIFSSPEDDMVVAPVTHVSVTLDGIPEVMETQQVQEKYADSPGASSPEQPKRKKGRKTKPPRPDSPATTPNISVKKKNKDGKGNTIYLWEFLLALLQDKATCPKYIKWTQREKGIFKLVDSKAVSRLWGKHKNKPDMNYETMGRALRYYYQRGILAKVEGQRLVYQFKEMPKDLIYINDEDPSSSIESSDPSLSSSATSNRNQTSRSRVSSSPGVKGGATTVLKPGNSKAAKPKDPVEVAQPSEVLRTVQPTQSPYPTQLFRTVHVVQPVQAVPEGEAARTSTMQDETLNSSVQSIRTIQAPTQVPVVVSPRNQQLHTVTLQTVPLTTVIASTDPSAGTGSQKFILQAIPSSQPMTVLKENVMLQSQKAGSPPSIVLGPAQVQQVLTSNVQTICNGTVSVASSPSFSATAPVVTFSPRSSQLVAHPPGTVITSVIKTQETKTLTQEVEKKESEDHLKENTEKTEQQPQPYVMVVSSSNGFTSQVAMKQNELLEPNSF
# Procedure, shortened: as §1
# EHF = target: T5, EHF (Homo sapiens, UniProt Q9NZC4 1-300); settings: protein: recombinant; tags: N-terminal GST; dsDNA, one strand shown
# T5 sequence: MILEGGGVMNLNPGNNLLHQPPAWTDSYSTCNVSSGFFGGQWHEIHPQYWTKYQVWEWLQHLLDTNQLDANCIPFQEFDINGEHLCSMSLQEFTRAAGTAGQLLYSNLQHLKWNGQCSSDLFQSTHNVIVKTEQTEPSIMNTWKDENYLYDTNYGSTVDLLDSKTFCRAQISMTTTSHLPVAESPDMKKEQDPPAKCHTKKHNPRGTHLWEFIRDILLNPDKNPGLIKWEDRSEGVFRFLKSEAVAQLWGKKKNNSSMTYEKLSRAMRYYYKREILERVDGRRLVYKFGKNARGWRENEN
# Procedure, shortened: as §1
# SPI1 = SPI1 (Homo sapiens, UniProt P17947 1-270); settings: protein: recombinant; tags: N-terminal GST; dsDNA, one strand shown
# Procedure, shortened: as §1
# SPIB = SPIB (Homo sapiens, UniProt Q01892 1-262); settings: protein: recombinant; tags: N-terminal GST; dsDNA, one strand shown
# Chain of SPIB (Q01892 whole entry): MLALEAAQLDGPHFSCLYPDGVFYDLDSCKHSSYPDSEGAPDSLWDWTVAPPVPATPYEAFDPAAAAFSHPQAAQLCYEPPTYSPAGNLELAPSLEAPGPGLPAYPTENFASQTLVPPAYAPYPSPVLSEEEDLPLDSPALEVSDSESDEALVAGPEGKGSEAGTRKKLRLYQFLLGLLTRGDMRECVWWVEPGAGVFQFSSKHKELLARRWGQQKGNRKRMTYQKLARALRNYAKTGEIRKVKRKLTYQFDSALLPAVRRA
# Procedure, shortened: as §1
# ELK3 = target: T6, ELK3 (Homo sapiens, UniProt P41970 1-407); settings: protein: recombinant; tags: N-terminal GST; dsDNA, one strand shown
# T6 sequence: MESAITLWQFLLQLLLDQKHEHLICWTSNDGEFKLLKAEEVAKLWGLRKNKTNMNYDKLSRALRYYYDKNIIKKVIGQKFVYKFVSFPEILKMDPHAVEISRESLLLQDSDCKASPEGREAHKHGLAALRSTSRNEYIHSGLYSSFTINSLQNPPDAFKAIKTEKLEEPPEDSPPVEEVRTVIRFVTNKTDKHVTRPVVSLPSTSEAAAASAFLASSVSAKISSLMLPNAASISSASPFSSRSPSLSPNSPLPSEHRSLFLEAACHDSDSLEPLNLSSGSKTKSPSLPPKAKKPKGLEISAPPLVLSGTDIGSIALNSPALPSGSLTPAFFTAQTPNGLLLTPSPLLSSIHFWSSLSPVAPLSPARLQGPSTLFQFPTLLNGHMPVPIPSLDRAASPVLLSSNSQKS
# Procedure, shortened: as §1
# FEV = target: T7, FEV (Homo sapiens, UniProt Q99581 1-238); settings: protein: recombinant; tags: N-terminal GST; dsDNA, one strand shown
# T7 sequence: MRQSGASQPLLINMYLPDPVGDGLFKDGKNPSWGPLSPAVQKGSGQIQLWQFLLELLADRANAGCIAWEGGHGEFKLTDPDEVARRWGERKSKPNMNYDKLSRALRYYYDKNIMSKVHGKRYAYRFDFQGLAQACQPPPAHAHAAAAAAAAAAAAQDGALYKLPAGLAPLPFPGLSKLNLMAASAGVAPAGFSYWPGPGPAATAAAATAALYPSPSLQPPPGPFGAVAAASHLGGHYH
# Procedure, shortened: as §1
# ETV5 = ETV5 (Homo sapiens, UniProt P41161 1-510); settings: protein: recombinant; tags: N-terminal GST; dsDNA, one strand shown
# Chain of ETV5 (P41161 whole entry): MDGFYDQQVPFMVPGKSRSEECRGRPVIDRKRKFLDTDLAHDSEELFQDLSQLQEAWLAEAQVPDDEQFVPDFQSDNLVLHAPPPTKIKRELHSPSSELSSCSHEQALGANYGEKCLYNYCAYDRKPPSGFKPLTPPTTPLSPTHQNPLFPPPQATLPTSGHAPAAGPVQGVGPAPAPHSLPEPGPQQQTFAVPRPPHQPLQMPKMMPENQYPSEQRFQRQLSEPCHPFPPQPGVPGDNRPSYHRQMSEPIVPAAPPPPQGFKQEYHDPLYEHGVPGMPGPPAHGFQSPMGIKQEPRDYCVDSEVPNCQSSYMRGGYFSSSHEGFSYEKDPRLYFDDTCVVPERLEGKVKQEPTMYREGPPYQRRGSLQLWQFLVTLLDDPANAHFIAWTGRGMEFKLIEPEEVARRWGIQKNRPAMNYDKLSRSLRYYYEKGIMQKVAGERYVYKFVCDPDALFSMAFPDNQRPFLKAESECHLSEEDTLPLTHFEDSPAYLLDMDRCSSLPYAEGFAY
# Procedure, shortened: as §1
# HSF1 = HSF1 (Homo sapiens, UniProt Q00613 1-529); settings: protein: recombinant; tags: N-terminal GST; chain copies: 3; dsDNA, one strand shown
# Chain of HSF1 (Q00613 whole entry): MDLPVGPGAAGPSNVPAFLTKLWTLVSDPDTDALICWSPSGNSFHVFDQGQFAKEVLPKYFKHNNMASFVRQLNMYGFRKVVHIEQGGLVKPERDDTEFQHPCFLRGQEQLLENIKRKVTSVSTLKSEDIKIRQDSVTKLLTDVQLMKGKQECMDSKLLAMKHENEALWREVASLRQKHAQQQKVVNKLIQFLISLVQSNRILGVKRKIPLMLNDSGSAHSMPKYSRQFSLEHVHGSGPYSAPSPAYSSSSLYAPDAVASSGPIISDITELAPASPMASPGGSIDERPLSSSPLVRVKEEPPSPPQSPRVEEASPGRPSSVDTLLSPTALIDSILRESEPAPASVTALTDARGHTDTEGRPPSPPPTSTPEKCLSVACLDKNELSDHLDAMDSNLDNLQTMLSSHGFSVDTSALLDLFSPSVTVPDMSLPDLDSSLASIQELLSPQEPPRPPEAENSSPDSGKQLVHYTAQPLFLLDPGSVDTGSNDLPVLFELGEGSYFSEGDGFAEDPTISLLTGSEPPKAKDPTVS
# Procedure, shortened: as §1
# SPIC = target: T8, SPIC (Homo sapiens, UniProt Q8N5J4 1-248); settings: protein: recombinant; tags: N-terminal GST; dsDNA, one strand shown
# T8 sequence: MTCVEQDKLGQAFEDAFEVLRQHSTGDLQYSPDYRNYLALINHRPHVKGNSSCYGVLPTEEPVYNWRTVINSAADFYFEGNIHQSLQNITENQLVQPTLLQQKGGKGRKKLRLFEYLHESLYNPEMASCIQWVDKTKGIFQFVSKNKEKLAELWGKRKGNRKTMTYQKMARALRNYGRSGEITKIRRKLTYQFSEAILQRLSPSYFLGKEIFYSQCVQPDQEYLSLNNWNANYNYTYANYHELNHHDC
# Procedure, shortened: as §1
# ELF4 = ELF4 (Homo sapiens, UniProt Q99607 1-663); settings: protein: recombinant; tags: N-terminal GST; dsDNA, one strand shown
# Chain of ELF4 (Q99607 whole entry): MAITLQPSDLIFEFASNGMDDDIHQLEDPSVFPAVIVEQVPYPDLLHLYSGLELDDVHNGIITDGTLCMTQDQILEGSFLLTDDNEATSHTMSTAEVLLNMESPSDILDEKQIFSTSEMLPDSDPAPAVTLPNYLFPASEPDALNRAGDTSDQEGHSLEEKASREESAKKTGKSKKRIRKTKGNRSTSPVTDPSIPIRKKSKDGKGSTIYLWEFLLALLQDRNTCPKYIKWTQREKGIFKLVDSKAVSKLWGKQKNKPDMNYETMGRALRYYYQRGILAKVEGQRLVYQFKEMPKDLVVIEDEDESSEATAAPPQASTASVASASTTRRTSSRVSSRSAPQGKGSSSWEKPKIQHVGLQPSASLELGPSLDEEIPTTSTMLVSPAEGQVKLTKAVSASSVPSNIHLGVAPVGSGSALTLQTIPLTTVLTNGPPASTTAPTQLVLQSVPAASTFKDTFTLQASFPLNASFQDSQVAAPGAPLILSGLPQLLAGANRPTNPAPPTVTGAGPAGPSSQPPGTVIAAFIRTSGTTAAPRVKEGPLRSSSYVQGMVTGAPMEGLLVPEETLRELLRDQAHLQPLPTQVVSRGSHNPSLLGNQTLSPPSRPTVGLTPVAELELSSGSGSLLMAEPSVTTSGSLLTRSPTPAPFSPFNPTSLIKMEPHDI
# Procedure, shortened: as §1
# ELK4 = target: T9, ELK4 (Homo sapiens, UniProt P28324-2 1-405); settings: protein: recombinant; tags: N-terminal GST; dsDNA, one strand shown
# T9 sequence: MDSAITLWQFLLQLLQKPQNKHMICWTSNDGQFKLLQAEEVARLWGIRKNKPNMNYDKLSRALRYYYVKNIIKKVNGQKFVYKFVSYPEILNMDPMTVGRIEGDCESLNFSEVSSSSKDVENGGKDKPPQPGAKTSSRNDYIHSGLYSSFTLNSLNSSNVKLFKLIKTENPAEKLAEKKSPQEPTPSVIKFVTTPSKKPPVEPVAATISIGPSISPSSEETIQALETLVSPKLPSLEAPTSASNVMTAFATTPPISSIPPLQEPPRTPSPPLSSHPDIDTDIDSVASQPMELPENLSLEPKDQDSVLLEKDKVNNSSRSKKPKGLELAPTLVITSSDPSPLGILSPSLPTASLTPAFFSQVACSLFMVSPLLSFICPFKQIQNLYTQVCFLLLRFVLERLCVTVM
# Procedure, shortened: as §1
# ETV2 = target: T10, ETV2 (Homo sapiens, UniProt O00321 1-342); settings: protein: recombinant; tags: N-terminal GST; dsDNA, one strand shown
# T10 sequence: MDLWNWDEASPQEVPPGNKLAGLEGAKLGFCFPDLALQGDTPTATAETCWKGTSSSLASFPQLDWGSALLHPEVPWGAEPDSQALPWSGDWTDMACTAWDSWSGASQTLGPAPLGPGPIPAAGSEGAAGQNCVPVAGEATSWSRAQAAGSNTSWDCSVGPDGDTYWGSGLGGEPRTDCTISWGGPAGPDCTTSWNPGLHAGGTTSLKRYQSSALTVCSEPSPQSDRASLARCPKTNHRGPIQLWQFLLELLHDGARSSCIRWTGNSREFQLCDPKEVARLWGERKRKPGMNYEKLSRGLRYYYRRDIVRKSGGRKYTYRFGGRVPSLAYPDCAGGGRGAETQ
# Procedure, shortened: as §1
# ELF3 = target: T11, ELF3 (Homo sapiens, UniProt P78545 1-371); settings: protein: recombinant; tags: N-terminal GST; dsDNA, one strand shown
# T11 sequence: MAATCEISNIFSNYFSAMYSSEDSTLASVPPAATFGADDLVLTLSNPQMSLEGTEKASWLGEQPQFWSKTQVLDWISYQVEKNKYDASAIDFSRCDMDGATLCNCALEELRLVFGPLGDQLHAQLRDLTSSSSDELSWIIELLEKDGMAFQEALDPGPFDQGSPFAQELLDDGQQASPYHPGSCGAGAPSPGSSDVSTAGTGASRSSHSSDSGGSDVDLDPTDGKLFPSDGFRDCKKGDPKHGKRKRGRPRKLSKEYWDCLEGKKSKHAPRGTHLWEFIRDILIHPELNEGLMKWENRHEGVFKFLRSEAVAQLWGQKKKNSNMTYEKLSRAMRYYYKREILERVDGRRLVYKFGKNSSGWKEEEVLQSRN
# Procedure, shortened: as §1
# CRX = CRX (Homo sapiens, UniProt O43186 1-299); settings: protein: recombinant; tags: N-terminal GST; dsDNA, one strand shown
# Chain of CRX (O43186 whole entry): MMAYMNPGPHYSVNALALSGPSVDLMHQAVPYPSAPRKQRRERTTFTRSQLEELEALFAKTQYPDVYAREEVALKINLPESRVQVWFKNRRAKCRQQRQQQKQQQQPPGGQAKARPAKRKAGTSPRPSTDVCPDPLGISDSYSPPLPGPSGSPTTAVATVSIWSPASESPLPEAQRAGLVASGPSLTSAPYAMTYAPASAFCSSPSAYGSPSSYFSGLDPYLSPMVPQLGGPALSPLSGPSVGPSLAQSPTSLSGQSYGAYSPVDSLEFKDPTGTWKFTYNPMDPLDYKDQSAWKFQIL
# Procedure, shortened: as §1
# ETV1 = ETV1 (Homo sapiens, UniProt P50549 1-477); settings: protein: recombinant; tags: N-terminal GST; dsDNA, one strand shown
# Chain of ETV1 (P50549 whole entry): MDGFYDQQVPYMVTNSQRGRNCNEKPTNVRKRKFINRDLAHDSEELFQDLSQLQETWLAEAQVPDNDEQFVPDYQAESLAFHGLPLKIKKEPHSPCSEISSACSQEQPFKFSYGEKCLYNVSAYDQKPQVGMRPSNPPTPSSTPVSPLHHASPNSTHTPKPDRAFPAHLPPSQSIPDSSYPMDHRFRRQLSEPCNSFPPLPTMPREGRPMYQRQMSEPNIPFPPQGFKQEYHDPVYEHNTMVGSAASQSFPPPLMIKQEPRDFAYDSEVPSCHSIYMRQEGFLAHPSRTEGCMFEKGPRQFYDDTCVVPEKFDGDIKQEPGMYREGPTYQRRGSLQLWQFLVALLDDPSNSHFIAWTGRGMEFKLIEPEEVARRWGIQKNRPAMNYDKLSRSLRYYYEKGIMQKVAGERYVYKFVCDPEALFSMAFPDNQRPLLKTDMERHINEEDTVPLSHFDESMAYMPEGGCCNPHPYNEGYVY
# Procedure, shortened: as §1
sequence,measurement,setting,value
ATCCTT,binding signal,FLI1,"1.72 fold enrichment (6-mer frequency, TF over GST control)"
same,binding signal,ELK1,"1.62 fold enrichment (6-mer frequency, TF over GST control)"
same,binding signal,GABPA,"1.64 fold enrichment (6-mer frequency, TF over GST control)"
same,binding signal,ERG,"1.78 fold enrichment (6-mer frequency, TF over GST control)"
same,binding signal,ELF1,"1.6 fold enrichment (6-mer frequency, TF over GST control)"
same,binding signal,EHF,"1.68 fold enrichment (6-mer frequency, TF over GST control)"
same,binding signal,SPI1,"1.7 fold enrichment (6-mer frequency, TF over GST control)"
same,binding signal,SPIB,"1.67 fold enrichment (6-mer frequency, TF over GST control)"
same,binding signal,ELK3,"1.68 fold enrichment (6-mer frequency, TF over GST control)"
same,binding signal,FEV,"1.64 fold enrichment (6-mer frequency, TF over GST control)"
same,binding signal,ETV5,"1.67 fold enrichment (6-mer frequency, TF over GST control)"
same,binding signal,HSF1,"1.98 fold enrichment (6-mer frequency, TF over GST control)"
same,binding signal,SPIC,"1.74 fold enrichment (6-mer frequency, TF over GST control)"
same,binding signal,ELF4,"1.7 fold enrichment (6-mer frequency, TF over GST control)"
same,binding signal,ELK4,"1.77 fold enrichment (6-mer frequency, TF over GST control)"
same,binding signal,ETV2,"1.57 fold enrichment (6-mer frequency, TF over GST control)"
same,binding signal,ELF3,"1.47 fold enrichment (6-mer frequency, TF over GST control)"
same,binding signal,CRX,"2.37 fold enrichment (6-mer frequency, TF over GST control)"
same,binding signal,ETV1,"1.67 fold enrichment (6-mer frequency, TF over GST control)"
